Results filed as inconclusive are left out. Entries that show only a call come without a potency. Calls of active or inactive are those of the source. Unless noted, the call rests on the fitted dose curve; in most records, active means well fitted curve in the direction sought with a large enough effect in the repeat runs; inconclusive means weak or mixed curves; inactive means no such curve, though single readings can be large; an effect the other way counts as inactive or inconclusive.
Potency means the concentration at half of the fitted maximal effect.

Chain of Aromatase (Homo sapiens) (P11511 whole entry, looked up): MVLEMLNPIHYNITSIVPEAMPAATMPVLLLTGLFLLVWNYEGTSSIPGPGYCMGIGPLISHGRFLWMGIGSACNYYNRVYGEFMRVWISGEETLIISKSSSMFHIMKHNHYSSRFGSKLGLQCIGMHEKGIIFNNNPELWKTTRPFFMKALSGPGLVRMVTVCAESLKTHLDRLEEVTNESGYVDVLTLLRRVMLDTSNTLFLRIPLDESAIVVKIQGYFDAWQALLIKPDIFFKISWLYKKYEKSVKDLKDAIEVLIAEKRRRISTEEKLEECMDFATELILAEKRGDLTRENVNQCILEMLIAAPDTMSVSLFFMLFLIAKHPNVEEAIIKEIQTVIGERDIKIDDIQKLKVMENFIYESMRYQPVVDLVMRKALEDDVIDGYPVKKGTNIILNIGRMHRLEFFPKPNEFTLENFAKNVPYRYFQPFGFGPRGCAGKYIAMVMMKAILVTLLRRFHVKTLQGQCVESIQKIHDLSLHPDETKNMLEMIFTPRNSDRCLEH

System in the first test: not listed separately
Put plainly: qHTS assay to identify small molecule antagonists of the estrogen receptor alpha (ER-alpha) signaling pathway using the BG1 cell line (AID 743080; calls by dose curve;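 further: BG1 cells stimulated with 17beta-estradiol alongside compound; nearly all actives have a fitted effect of over 25% in size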). Conditions: BG1Luc4E2 ERE-luciferase antagonist mode, luminescence; series mostly up to 70.3 µM. The method, boiled down: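 BG1Luc4E2, endogenous ER-alpha, 4xERE-luc; 5 d charcoal-stripped FBS, phenol red free; 24 h plating; cpd + 17beta-estradiol 21.5 h, 37 C/5% CO2; CellTiter-Fluor viability 30 min, then ONE-Glo luciferase 30 min RT.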
As to `CC(CCc1ccc2c(c1)OCO2)NN` (stereo not drawn), the Potency result was “inactive”.

With `CCCCCC=CCC=CCCCCCCCC(=O)OCC`, the Potency result is “inactive”.

As to `CCCOc1ccc(S(=O)(=O)N2CCN(CC)CC2)cc1-c1nc2c(CC)n(Cc3ccccn3)nc2c(=O)[nH]1`, the Potency entry is “inactive”.

In the case of `Nc1ccc(C(=O)OCCCOC(=O)c2ccc(N)cc2)cc1`, the Potency result is “inactive”.

On to `CC(=O)Nc1ccc(N)cc1`, for which the Potency result is “inactive”.

In the case of `c1ccc(COCc2ccccc2)cc1`, the Potency result was “inactive”.

Take `Cc1ccc(S(=O)(=O)NC2CCCCC2)cc1`: the Potency is 68.1 µM (active).

In the case of `ON(Cc1ccccc1)Cc1ccccc1`, the Potency entry is “inactive”.

With `CC(=O)OCC(=O)[C@H]1CC[C@H]2[C@@H]3CCC4=CC(=O)CC[C@]4(C)[C@H]3CC[C@]12C`, the Potency entry is “inactive”.

As to `CCCCCCCCCCCC[N+](C)(C)CCCS(=O)(=O)[O-]`, the Potency entry is “inactive”.

With `CC1CC(=O)NN=C1c1ccc(NCC(C)(C)NCC(O)COc2cc(Cl)ccc2C#N)cc1` (stereo not drawn), the Potency entry was “inactive”.

With `CC(N)CN` (stereo not drawn), the Potency result was “inactive”.

Consider `O=C(O)C(Cc1cc(I)c(O)c(I)c1)c1ccccc1` (stereo not drawn), for which the Potency result was “inactive”.

System in another test: not listed separately
In words: qHTS assay to identify small molecule antagonists of the estrogen receptor alpha (ER-alpha) signaling pathway using the BG1 cell line - cell viability counter screen (AID 743081).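 Further: compound given together with 17beta-estradiol as the ER stimulus; nearly all actives have a fitted effect of over 45% in size.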 To be noted: BG1Luc4E2 viability, CellTiter-Fluor, 22 h; series mostly up to 70.3 µM.
For the compound `CC(=N\O)/C(C)=N/O`, the Potency entry was “inactive”.

Turning to `O=C(CS)OCCOC(=O)CS`, the Potency result was “inactive”.

Consider `Cc1ccccc1N1C(=O)c2cc(S(N)(=O)=O)c(Cl)cc2NC1C` (stereo not drawn), for which the Potency entry was “inactive”.

Regarding `O=C(Nc1ccccc1)Nc1ccccc1`, the Potency result is “inactive”.

With `CC(CCc1ccc2c(c1)OCO2)NN` (stereo not drawn), the Potency entry is “inactive”.

With `CCCCCC=CCC=CCCCCCCCC(=O)OCC`, the Potency result is “inactive”.

On to `CC(C)(O)c1ccccc1CC[C@@H](SCC1(CC(=O)O)CC1)c1cccc(/C=C/c2ccc3ccc(Cl)cc3n2)c1`, for which the Potency result is “inactive”.

In the case of `CC1=NN(c2ccc(C(=O)O)cc2)C(=O)C1`, the Potency entry is “inactive”.

In the case of `O=C(O)c1snc(Cl)c1Cl`, the Potency result was “inactive”.

Take `C[N+]1(C)CCC(=C(c2ccccc2)c2ccccc2)CC1`: the Potency entry is “inactive”.

Turning to `CCCOc1ccc(S(=O)(=O)N2CCN(CC)CC2)cc1-c1nc2c(CC)n(Cc3ccccn3)nc2c(=O)[nH]1`, the Potency entry was “inactive”.

Take `Nc1ccc(C(=O)OCCCOC(=O)c2ccc(N)cc2)cc1`: the Potency result is “inactive”.

On to `CC(=O)Nc1ccc(N)cc1`, for which the Potency result was “inactive”.

As to `C=CC(=C)CCCC(C)(C)OC(C)=O`, the Potency result is “inactive”.

As for `C[C@@H]1C[C@H]2[C@@H]3CCC4=CC(=O)C=C[C@]4(C)[C@@]3(F)[C@@H](O)C[C@]2(C)[C@@]1(O)C(=O)CO`, the Potency entry is “inactive”.

As to `c1ccc(COCc2ccccc2)cc1`, the Potency entry is “inactive”.

With `CC1(C)O[C@@H]2C[C@H]3[C@@H]4CCC5=CC(=O)C=C[C@]5(C)[C@H]4[C@@H](O)C[C@]3(C)[C@]2(C(=O)CO)O1`, the Potency result was “inactive”.

With `CC(C)C(OC(=O)c1ccccc1)C(C)(C)COC(=O)c1ccccc1` (stereo not drawn), the Potency entry is “inactive”.

In the case of `Cc1ccc(S(=O)(=O)NC2CCCCC2)cc1`, the Potency entry was “inactive”.

Take `ON(Cc1ccccc1)Cc1ccccc1`: the Potency result is “inactive”.

Consider `CC(=O)OCC(=O)[C@H]1CC[C@H]2[C@@H]3CCC4=CC(=O)CC[C@]4(C)[C@H]3CC[C@]12C`, for which the Potency result is “inactive”.

For `CCCCCCCCCCCC[N+](C)(C)CCCS(=O)(=O)[O-]`, the Potency result is “inactive”.

Consider `COCCOC`, for which the Potency entry was “inactive”.

With `CC(C)(C)C(=O)O`, the Potency result was “inactive”.

`Fc1c(F)c(F)c(Br)c(F)c1F`: the Potency entry is “inactive”.

With `CCC(C)=O`, the Potency result is “inactive”.

For `CC1CC(=O)NN=C1c1ccc(NCC(C)(C)NCC(O)COc2cc(Cl)ccc2C#N)cc1` (stereo not drawn), the Potency result is “inactive”.

Take `CC(N)CN` (stereo not drawn): the Potency result was “inactive”.

Regarding `CCCCOC(=O)CCS`, the Potency entry is “inactive”.

Regarding `Cc1cc(S(=O)(=O)O)ccc1N=Nc1c(O)ccc2ccccc12`, the Potency was 30.6 µM (active).

Consider `O=C(O)C(Cc1cc(I)c(O)c(I)c1)c1ccccc1` (stereo not drawn), for which the Potency entry was “inactive”.

Turning to `Fc1ccccc1[C@@H](F)COC1CCC(Nc2ncnc3[nH]ncc23)CC1` (stereo partly drawn), the Potency entry was “inactive”.

As to `CCCCC(=O)O[C@]1(C(=O)CO)CC[C@H]2[C@@H]3CCC4=CC(=O)CC[C@]4(C)[C@H]3[C@@H](O)C[C@@]21C`, the Potency result was “inactive”.

The next test concerns the target Aromatase (Homo sapiens) (UniProt P11511). Put plainly: qHTS assay to identify aromatase inhibitors (AID 743083). Further: nearly all actives have a fitted effect of over 55% in size. To be noted: MCF-7 aro ERE, testosterone-driven ERE luciferase, 24 h; series mostly up to 70.3 µM. For orientation: Quantitative high-throughput screening tests each substance at several concentrations.
On to `O=C1OCCN1/N=C/c1ccc([N+](=O)[O-])o1`, for which the Potency is 29.8 µM (active).

Regarding `CC(=N\O)/C(C)=N/O`, the Potency entry is “inactive”.

Take `O=C(CS)OCCOC(=O)CS`: the Potency result is “inactive”.

For `Cc1ccccc1N1C(=O)c2cc(S(N)(=O)=O)c(Cl)cc2NC1C` (stereo not drawn), the Potency entry is “inactive”.

In the case of `O=C(Nc1ccccc1)Nc1ccccc1`, the Potency entry was “inactive”.

Turning to `CC(CCc1ccc2c(c1)OCO2)NN` (stereo not drawn), the Potency entry was “inactive”.

In the case of `CCCCCC=CCC=CCCCCCCCC(=O)OCC`, the Potency entry was “inactive”.

In the case of `CC(C)(O)c1ccccc1CC[C@@H](SCC1(CC(=O)O)CC1)c1cccc(/C=C/c2ccc3ccc(Cl)cc3n2)c1`, the Potency result is “inactive”.

With `CC1=NN(c2ccc(C(=O)O)cc2)C(=O)C1`, the Potency entry was “inactive”.

`O=C(O)c1snc(Cl)c1Cl`: the Potency result is “inactive”.

For `O=C(N/N=C/c1ccc([N+](=O)[O-])o1)c1ccc(O)cc1`, the Potency was 10.1 µM (active).

For `C[N+]1(C)CCC(=C(c2ccccc2)c2ccccc2)CC1`, the Potency entry is “inactive”.

As to `CCCOc1ccc(S(=O)(=O)N2CCN(CC)CC2)cc1-c1nc2c(CC)n(Cc3ccccn3)nc2c(=O)[nH]1`, the Potency entry was “inactive”.

Consider `Nc1ccc(C(=O)OCCCOC(=O)c2ccc(N)cc2)cc1`, for which the Potency is 30.6 µM (active).

In the case of `CO[C@@]12[C@H](COC(N)=O)C3=C(C(=O)C(C)=C(N)C3=O)N1C[C@@H]1N[C@@H]12`, the Potency was 29.8 µM (active).

Regarding `CC(=O)Nc1ccc(N)cc1`, the Potency entry is “inactive”.

Consider `C=CC(=C)CCCC(C)(C)OC(C)=O`, for which the Potency entry is “inactive”.

Consider `C[C@@H]1C[C@H]2[C@@H]3CCC4=CC(=O)C=C[C@]4(C)[C@@]3(F)[C@@H](O)C[C@]2(C)[C@@]1(O)C(=O)CO`, for which the Potency entry was “inactive”.

As to `c1ccc(COCc2ccccc2)cc1`, the Potency result is “inactive”.

Consider `CC1(C)O[C@@H]2C[C@H]3[C@@H]4CCC5=CC(=O)C=C[C@]5(C)[C@H]4[C@@H](O)C[C@]3(C)[C@]2(C(=O)CO)O1`, for which the Potency result is “inactive”.

As for `Cc1ccc(S(=O)(=O)NC2CCCCC2)cc1`, the Potency entry is “inactive”.

With `ON(Cc1ccccc1)Cc1ccccc1`, the Potency entry is “inactive”.

For the compound `CC(=O)OCC(=O)[C@H]1CC[C@H]2[C@@H]3CCC4=CC(=O)CC[C@]4(C)[C@H]3CC[C@]12C`, the Potency result is “inactive”.

Take `CCCCCCCCCCCC[N+](C)(C)CCCS(=O)(=O)[O-]`: the Potency result was “inactive”.

Regarding `CC(C)(C)C(=O)O`, the Potency result was “inactive”.

In the case of `CC1CC(=O)NN=C1c1ccc(NCC(C)(C)NCC(O)COc2cc(Cl)ccc2C#N)cc1` (stereo not drawn), the Potency entry was “inactive”.

Take `CC(N)CN` (stereo not drawn): the Potency result is “inactive”.

In the case of `CC[C@@H]([C@H](C)O)n1ncn(-c2ccc(N3CCN(c4ccc(OC[C@@H]5CO[C@@](Cn6cncn6)(c6ccc(F)cc6F)C5)cc4)CC3)cc2)c1=O`, the Potency entry was “inactive”.

With `Cc1cc(S(=O)(=O)O)ccc1N=Nc1c(O)ccc2ccccc12`, the Potency entry is “inactive”.

On to `O=C(O)C(Cc1cc(I)c(O)c(I)c1)c1ccccc1` (stereo not drawn), for which the Potency result was “inactive”.

On to `Fc1ccccc1[C@@H](F)COC1CCC(Nc2ncnc3[nH]ncc23)CC1` (stereo partly drawn), for which the Potency is 24.3 µM (active).

Turning to `CCCCC(=O)O[C@]1(C(=O)CO)CC[C@H]2[C@@H]3CCC4=CC(=O)CC[C@]4(C)[C@H]3[C@@H](O)C[C@@]21C`, the Potency entry was “inactive”.

Source of the values: PubChem BioAssay (Tox21).
